Targets with a hit are over-represented here; the source holds about 8,800 in all. About 0.5% of all pairs of compound and target were hits.
Key:
Assay in all cases: log2 fold change, soluble protein after heating vs DMSO (PISA); higher = thermal stabilisation; K562 lysate, 10 uM; active = over 0.2 and 3.5 SD of the protein, either way, in both replicates (recomputed)
alvocidib = compound: CN1CC[C@H](c2c(O)cc(O)c3c(=O)cc(-c4ccccc4Cl)oc23)[C@H](O)C1 [alvocidib]
Procedure, shortened: (§1)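 To prepare the extract, K562 pellets were dounce-homogenised in PBS pH 7.4 with 1 mM MgCl2, giving crude material at 1 mg/mL protein. This was treated with 10 μM compound for 30 min, then heated in aliquots for 3 min over 48°C-58°C before pooling and addition of NP-40 to 0.5% at 4°C. Centrifugation at 21,000xg for 90 min left soluble protein in the supernatant, which TMTpro 16plex LC-MS/MS quantified with equalised channel sums. Results are log-two fold changes in thermal stability compared with solvent controls, from duplicates.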

Tubastatin A = compound: CN1CCc2c(c3ccccc3n2Cc2ccc(C(=O)NO)cc2)C1 [Tubastatin A]
Procedure, shortened: as §1

[1] = compound: CNC(=O)C1=CC=CC=C1NC2=NC(=NC=C2Cl)NC3=C(C=C(C=C3)N4CCOCC4)OC
Procedure, shortened: as §1

defactinib = compound: CNC(=O)c1ccc(Nc2ncc(C(F)(F)F)c(NCc3nccnc3N(C)S(C)(=O)=O)n2)cc1 [defactinib]
Procedure, shortened: as §1

[2] = compound: CNc1nc(-c2ccc3c(N)n[nH]c3c2)cc(N2C[C@@H](C(=O)NC3CCCCC3)CC[C@H]2C)n1
Procedure, shortened: as §1

[3] = compound: COc1cc2nc(-c3cc(F)ccc3O)nc(N[C@@H]3CNC[C@H]3C(C)(C)O)c2cc1OC
Procedure, shortened: as §1

encorafenib = compound: COC(=O)N[C@@H](C)CNc1nccc(-c2cn(C(C)C)nc2-c2cc(Cl)cc(NS(C)(=O)=O)c2F)n1 [encorafenib]
Procedure, shortened: as §1

[4] = compound: COC(=O)[C@H](CCSC)NC(=O)C1=C(C=C(C=C1)NC[C@H](CS)N)C2=CC=CC=C2
Procedure, shortened: as §1

alisertib = compound: COc1cc(Nc2ncc3c(n2)-c2ccc(Cl)cc2C(c2c(F)cccc2OC)=NC3)ccc1C(=O)O [alisertib]
Procedure, shortened: as §1

gefitinib = compound: COc1cc2ncnc(Nc3ccc(F)c(Cl)c3)c2cc1OCCCN1CCOCC1 [gefitinib]
Procedure, shortened: as §1

Measured: log2 fold change

SH3BP2 isoform 4 (UniProt P78314)
inactive: alvocidib -0.023 | Tubastatin A 0.026 | [1] 0.03 | defactinib -0.054 | [2] 0.099 | [3] 0.053

TADA3 (UniProt O75528)
inactive: alvocidib 0.001 | Tubastatin A -0.04 | [1] 0.044 | defactinib -0.007 | [2] 0.06 | encorafenib 0.029 | [4] -0.024 | alisertib 0 | [3] 0.001 | gefitinib 0.03

TAPT1 (UniProt Q6NXT6)
inactive: alvocidib -0.101 | Tubastatin A 0.037 | [1] -0.086 | defactinib 0.047 | [2] 0.056 | encorafenib 0.053 | [4] -0.074 | alisertib -0.016 | [3] -0.006 | gefitinib 0.055

SPR (UniProt P35270)
inactive: alvocidib 0.164 | Tubastatin A -0.1 | [1] 0.071 | defactinib 0.019 | [2] 0.01 | encorafenib -0.097 | [4] 0.22 | alisertib 0.163 | [3] -0.017 | gefitinib -0.013

SOX5 (UniProt P35711)
inactive: alvocidib 0.048 | Tubastatin A -0.113 | [1] -0.219 | defactinib 0.017 | [2] 0.074 | encorafenib 0.034 | [4] -0.025 | [3] -0.104

SMC4 (UniProt Q9NTJ3)
inactive: alvocidib 0.03 | Tubastatin A -0.079 | [1] -0.006 | defactinib -0.003 | [2] -0.008 | encorafenib 0.004 | [4] 0.024 | alisertib 0.001 | [3] 0 | gefitinib -0.024

SRSF2 (UniProt Q01130)
Sequence of UniProt Q01130 (Q01130 whole entry, looked up): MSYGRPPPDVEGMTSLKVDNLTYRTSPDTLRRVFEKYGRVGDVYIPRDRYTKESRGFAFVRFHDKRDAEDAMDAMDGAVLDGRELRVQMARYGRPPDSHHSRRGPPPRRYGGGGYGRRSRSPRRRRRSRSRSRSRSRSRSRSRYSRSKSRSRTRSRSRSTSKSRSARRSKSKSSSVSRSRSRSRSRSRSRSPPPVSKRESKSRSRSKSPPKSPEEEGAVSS
inactive: alvocidib -0.135 | Tubastatin A 0.084 | [1] -0.017 | defactinib -0.018 | [2] -0.005 | encorafenib 0.033 | [4] -0.016 | alisertib -0.004 | [3] 0.016 | gefitinib 0.015

SMTN isoform 6 (UniProt P53814)
inactive: alvocidib -0.04 | Tubastatin A -0.019 | [1] 0.071 | defactinib -0.103 | [2] -0.013 | encorafenib -0.002 | [4] -0.085 | alisertib 0.055 | [3] -0.005 | gefitinib 0.005

SF3B6 (UniProt Q9Y3B4)
inactive: alvocidib 0.05 | Tubastatin A -0.037 | [1] 0.016 | defactinib 0.017 | [2] 0.071 | encorafenib 0.014 | [4] -0.003 | alisertib -0.011 | [3] -0.027 | gefitinib -0.172

SNCA (UniProt P37840)
inactive: alvocidib -0.094 | Tubastatin A 0.172 | [1] 0.028 | defactinib -0.019 | [2] 0.269 | encorafenib -0.026 | [4] 0.204 | alisertib -0.021 | [3] 0.117 | gefitinib 0.089

SPNS1 (UniProt Q9H2V7)
Sequence of UniProt Q9H2V7 (Q9H2V7 whole entry, looked up): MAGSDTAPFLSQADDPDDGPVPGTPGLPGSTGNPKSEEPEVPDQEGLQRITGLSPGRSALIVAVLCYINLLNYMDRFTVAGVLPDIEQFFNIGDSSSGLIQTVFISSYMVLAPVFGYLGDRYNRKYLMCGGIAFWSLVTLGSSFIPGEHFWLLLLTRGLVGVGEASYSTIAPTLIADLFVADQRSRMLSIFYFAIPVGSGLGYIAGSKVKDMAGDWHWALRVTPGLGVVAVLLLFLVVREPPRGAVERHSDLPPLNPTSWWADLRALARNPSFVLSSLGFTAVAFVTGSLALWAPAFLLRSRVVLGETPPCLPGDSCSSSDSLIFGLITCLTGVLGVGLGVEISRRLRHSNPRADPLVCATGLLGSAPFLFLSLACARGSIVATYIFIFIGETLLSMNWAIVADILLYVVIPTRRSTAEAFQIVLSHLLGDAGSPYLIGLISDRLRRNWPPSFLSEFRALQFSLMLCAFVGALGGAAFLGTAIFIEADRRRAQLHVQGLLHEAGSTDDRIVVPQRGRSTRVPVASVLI
inactive: alvocidib -0.118 | Tubastatin A 0.034 | [1] 0.06 | defactinib 0.095 | [2] -0.03 | encorafenib 0.019 | [4] -0.031 | alisertib 0.047 | [3] 0.019 | gefitinib -0.015

SMPD2 (UniProt O60906)
inactive: alvocidib -0.043 | Tubastatin A 0.088 | [1] -0.787 | [2] -0.034 | encorafenib 0.09 | [4] -0.22 | [3] -0.074

TARDBP (UniProt K7EN94)
inactive: defactinib -0.197 | encorafenib 0.224 | [4] 0.04

SMARCA4 isoform 4 (UniProt P51532)
inactive: alvocidib 0.078 | Tubastatin A 0.106 | [1] -0.008 | [2] 0.024 | encorafenib -0.315 | [4] 0.04 | alisertib -0.046 | [3] -0.038 | gefitinib -0.116

SNRPD2 (UniProt K7EJB5)
inactive: Tubastatin A -0.001 | [1] -0.057 | defactinib -0.074 | [2] 0.054 | encorafenib -0.069 | [4] 0.047 | alisertib 0.103 | [3] 0.025 | gefitinib 0.107

SZT2 (UniProt Q5T011)
Sequence of UniProt Q5T011 (Q5T011 whole entry, looked up): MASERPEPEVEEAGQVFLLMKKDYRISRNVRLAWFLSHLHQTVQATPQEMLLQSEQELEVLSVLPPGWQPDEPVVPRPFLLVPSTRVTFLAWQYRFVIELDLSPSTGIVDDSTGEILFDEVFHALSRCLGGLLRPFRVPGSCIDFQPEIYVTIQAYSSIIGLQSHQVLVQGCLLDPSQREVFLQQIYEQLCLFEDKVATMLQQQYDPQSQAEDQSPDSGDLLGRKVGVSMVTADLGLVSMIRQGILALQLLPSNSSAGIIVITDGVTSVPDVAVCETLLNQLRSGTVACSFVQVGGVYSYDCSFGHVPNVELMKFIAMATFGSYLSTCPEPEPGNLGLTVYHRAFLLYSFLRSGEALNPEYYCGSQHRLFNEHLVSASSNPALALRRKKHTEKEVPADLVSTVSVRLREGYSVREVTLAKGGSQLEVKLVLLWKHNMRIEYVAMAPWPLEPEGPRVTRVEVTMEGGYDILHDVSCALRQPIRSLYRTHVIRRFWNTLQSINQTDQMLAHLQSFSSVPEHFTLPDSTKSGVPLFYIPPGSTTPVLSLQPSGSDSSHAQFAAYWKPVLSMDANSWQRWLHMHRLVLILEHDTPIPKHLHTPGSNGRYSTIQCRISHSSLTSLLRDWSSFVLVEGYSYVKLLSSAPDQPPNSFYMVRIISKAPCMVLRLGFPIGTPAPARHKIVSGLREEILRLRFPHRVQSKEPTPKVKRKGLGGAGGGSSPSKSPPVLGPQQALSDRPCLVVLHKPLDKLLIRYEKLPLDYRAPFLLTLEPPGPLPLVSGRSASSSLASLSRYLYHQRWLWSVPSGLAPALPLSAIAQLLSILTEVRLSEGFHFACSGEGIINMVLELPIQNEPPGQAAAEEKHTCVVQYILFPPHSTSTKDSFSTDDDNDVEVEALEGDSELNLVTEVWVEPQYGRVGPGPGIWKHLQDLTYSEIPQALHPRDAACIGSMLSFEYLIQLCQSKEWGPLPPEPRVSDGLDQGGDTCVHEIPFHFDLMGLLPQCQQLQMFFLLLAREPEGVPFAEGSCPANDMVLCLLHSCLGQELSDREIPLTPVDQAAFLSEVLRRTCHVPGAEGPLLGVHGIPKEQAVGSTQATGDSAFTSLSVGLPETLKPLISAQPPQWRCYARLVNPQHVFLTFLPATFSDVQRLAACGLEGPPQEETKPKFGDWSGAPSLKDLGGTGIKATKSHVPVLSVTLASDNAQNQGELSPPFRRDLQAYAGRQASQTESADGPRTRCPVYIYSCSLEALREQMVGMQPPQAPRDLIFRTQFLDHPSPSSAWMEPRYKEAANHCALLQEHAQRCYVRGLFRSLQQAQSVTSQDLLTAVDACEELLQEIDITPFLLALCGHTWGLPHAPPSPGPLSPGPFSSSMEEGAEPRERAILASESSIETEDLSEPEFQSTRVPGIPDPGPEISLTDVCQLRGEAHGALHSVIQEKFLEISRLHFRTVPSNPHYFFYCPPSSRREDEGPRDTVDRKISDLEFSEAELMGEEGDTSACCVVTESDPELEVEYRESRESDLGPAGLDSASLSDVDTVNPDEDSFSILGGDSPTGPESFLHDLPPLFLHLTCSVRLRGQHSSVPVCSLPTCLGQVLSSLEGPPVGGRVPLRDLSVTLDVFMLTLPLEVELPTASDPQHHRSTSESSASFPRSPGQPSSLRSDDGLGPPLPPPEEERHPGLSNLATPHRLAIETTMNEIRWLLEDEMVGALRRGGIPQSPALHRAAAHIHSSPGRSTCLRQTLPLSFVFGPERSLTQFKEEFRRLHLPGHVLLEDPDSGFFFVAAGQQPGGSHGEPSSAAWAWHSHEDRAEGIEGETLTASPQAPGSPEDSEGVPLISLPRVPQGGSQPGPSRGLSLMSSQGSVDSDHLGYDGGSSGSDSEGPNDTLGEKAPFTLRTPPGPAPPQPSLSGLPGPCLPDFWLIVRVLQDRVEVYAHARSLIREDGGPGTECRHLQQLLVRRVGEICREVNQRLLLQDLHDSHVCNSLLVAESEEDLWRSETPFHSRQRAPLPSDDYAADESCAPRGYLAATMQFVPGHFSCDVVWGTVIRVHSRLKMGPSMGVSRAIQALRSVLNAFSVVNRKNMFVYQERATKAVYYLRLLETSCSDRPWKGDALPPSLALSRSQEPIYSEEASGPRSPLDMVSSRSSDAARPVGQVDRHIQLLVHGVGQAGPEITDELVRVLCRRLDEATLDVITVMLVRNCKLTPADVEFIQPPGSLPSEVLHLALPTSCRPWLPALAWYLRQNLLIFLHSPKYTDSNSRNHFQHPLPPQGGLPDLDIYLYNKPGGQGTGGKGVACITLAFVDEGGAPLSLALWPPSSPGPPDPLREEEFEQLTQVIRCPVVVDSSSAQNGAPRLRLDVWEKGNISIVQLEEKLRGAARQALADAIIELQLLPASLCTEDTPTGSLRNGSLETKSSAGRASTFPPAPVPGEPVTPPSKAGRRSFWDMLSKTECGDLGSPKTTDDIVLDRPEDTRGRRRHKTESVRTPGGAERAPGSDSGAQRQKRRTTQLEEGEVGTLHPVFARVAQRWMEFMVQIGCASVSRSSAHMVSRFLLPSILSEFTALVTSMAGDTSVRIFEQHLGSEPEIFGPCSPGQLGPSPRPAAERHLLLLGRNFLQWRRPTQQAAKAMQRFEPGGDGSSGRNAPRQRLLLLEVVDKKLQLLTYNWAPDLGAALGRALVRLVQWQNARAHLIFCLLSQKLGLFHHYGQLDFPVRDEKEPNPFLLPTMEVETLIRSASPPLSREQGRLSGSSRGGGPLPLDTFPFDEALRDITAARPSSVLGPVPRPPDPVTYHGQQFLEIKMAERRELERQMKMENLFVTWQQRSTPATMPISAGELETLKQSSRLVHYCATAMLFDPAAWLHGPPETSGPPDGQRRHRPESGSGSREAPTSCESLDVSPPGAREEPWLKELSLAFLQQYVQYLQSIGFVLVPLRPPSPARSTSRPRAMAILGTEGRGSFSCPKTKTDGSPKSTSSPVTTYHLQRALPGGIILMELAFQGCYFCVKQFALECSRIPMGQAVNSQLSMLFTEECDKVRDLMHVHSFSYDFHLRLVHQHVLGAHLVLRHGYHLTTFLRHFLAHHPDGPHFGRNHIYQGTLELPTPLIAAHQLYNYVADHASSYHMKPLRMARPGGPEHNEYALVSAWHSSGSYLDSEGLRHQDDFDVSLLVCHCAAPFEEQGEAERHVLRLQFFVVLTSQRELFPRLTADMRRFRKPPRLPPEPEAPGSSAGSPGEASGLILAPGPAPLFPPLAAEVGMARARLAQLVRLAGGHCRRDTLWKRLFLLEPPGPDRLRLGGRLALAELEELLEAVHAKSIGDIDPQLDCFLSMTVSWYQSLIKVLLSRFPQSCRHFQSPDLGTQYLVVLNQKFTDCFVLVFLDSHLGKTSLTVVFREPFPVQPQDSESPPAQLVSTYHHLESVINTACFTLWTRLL
inactive: alvocidib -0.169 | Tubastatin A 0.012 | [1] -0.002 | [2] 0.109 | encorafenib -0.011 | [4] -0.105 | alisertib -0.193 | [3] -0.031 | gefitinib 0.094

SLCO4A1 (UniProt Q96BD0)
inactive: alvocidib -0.129 | alisertib -0.041 | gefitinib -0.001

SURF2 (UniProt Q15527)
active: [4] -0.319
inactive: alvocidib -0.02 | Tubastatin A -0.276 | defactinib 0.016 | [2] 0.013 | encorafenib -0.001 | alisertib -0.005 | [3] 0.011 | gefitinib -0.041

SRC isoform 2 (UniProt P12931)
inactive: alvocidib -0.035 | Tubastatin A 0.133 | [1] 0.118 | [2] -0.031 | encorafenib -0.171 | [4] 0.399 | [3] 0

TAOK2 (UniProt Q9UL54)
inactive: alvocidib -0.053 | Tubastatin A 0.046 | defactinib -0.001 | [2] -0.015 | encorafenib -0.033 | [4] 0.055 | alisertib 0.02 | [3] 0.02 | gefitinib -0.009

STMN3 (UniProt Q9NZ72)
inactive: Tubastatin A 0.009 | [1] 0.014 | defactinib 0.023 | [2] 0.029 | encorafenib -0.015 | [4] -0.021 | alisertib -0.082 | [3] -0.012 | gefitinib -0.041

SNIP1 (UniProt Q8TAD8)
inactive: alisertib -0.024 | gefitinib -0.015

SPAG1 (UniProt Q07617)
inactive: Tubastatin A 0.071 | defactinib -0.014 | [3] -0.03

STK3 isoform 2 (UniProt Q13188)
inactive: Tubastatin A -0.075 | defactinib 0.205 | [2] 0.015 | encorafenib -0.046 | [4] -0.068 | [3] 0.269 | gefitinib 0.002

STK17B (UniProt O94768)
inactive: Tubastatin A -0.466 | [1] 0.082 | [2] 0.642 | alisertib 0.066 | gefitinib 0.094

TAF1B (UniProt Q53T94)
inactive: alvocidib 0.175 | Tubastatin A -0.083 | defactinib -0.024 | [2] 0.614 | encorafenib 0.073 | [4] -0.13 | alisertib -0.177 | [3] -0.047 | gefitinib 0.016

STK38L (UniProt Q9Y2H1)
active: [1] 0.647
inactive: Tubastatin A -0.063 | [2] 0.06 | encorafenib -0.036 | [4] 0.193 | alisertib 0.06 | gefitinib -0.049

SLC41A1 (UniProt Q8IVJ1)
Sequence of UniProt Q8IVJ1 (Q8IVJ1 whole entry, looked up): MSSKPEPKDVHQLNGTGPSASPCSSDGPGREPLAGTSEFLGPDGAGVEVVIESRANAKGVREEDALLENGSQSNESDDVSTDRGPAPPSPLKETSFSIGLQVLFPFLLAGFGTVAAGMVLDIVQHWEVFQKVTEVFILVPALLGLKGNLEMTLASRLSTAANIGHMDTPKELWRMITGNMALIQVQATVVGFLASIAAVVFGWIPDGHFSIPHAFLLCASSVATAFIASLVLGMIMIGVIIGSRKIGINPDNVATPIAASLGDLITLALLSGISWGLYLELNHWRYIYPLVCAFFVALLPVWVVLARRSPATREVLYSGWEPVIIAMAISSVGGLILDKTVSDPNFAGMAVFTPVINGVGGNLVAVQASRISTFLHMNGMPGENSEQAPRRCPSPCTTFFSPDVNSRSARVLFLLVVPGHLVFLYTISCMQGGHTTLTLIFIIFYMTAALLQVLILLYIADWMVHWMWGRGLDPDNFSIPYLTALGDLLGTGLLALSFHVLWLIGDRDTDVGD
inactive: alvocidib -0.213 | Tubastatin A 0.055 | [1] 0.043 | encorafenib 0.071 | [4] -0.031 | alisertib 0.024 | [3] 0.014 | gefitinib 0.153

STAU1 isoform 3 (UniProt O95793)
inactive: alvocidib -0.06 | [1] -0.044 | alisertib -0.068 | gefitinib 0.03

SLC12A6 isoform 2 (UniProt Q9UHW9)
inactive: Tubastatin A -0.013 | [1] -0.149 | [2] -0.008 | encorafenib 0.031 | [4] 0.075 | [3] -0.106

STK26 isoform 3 (UniProt Q9P289)
inactive: [2] 0.058 | encorafenib 0.034 | [4] 0.001

TAF11 (UniProt Q15544)
active: [4] 0.398
inactive: alvocidib -0.015 | Tubastatin A 0.014 | defactinib -0.151 | [2] 0.137 | encorafenib -0.155 | alisertib -0.053 | [3] 0.048 | gefitinib 0.064

SMIM1 (UniProt B2RUZ4)
inactive: alvocidib -0.031 | Tubastatin A 0.123 | [1] 0.097 | encorafenib 0.226 | [4] -0.07 | alisertib -0.149 | [3] 0.022 | gefitinib -0.279

SLC39A13 (UniProt Q96H72)
inactive: Tubastatin A -0.125 | [1] -0.058

SNAPC2 (UniProt Q13487)
inactive: alvocidib -0.034 | Tubastatin A -0.117 | [1] -0.005 | [2] -0.175 | alisertib 0.014 | gefitinib -0.044

SLC22A18 (UniProt Q96BI1)
inactive: alvocidib -0.035 | [1] 0.052 | defactinib -0.076 | encorafenib 0.009 | [4] -0.013 | [3] -0.077

SMYD3 (UniProt Q9H7B4)
inactive: Tubastatin A -0.122 | [1] -0.018 | defactinib 0.036 | [2] 0.028 | encorafenib 0.022 | [4] 0.071 | alisertib -0.044 | [3] 0 | gefitinib 0.034

SPA17 (UniProt Q15506)
inactive: alvocidib -0.208 | Tubastatin A 0.021 | defactinib 0.056 | [2] 0.038 | encorafenib -0.007 | [4] -0.032 | [3] -0.038

STK17A (UniProt Q9UEE5)
Sequence of UniProt Q9UEE5 (Q9UEE5 whole entry, looked up): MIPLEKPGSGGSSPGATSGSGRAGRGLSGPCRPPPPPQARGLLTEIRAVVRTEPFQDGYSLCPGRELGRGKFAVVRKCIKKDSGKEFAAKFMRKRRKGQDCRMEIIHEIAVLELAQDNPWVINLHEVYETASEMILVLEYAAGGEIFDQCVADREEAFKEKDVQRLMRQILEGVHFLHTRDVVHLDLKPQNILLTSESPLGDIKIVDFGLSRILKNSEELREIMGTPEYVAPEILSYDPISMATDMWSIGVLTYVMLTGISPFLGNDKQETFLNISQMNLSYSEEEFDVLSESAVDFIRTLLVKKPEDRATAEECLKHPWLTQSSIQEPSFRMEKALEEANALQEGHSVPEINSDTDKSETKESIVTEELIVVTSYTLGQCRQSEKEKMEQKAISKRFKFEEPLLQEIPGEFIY
inactive: alvocidib 0.182 | alisertib -0.291 | gefitinib -0.141

SIN3B (UniProt O75182)
inactive: alvocidib -0.463 | defactinib 0.185 | encorafenib 0.12 | [4] 0.272 | alisertib -0.064 | gefitinib 0.793

SIX5 (UniProt Q8N196)
inactive: alvocidib 0.159 | Tubastatin A 0.117 | [1] 0.015 | [2] 0.043 | alisertib 0.023 | [3] 0.008 | gefitinib 0.13

SHB (UniProt Q15464)
inactive: alvocidib -0.139 | Tubastatin A -0.108 | [1] 0.169 | [2] 0.067 | [3] 0.034

TAOK2 isoform 2 (UniProt Q9UL54)
inactive: alisertib -0.046 | gefitinib -0.202

SMC1B isoform 3 (UniProt Q8NDV3)
inactive: Tubastatin A 0.038 | [1] 0 | defactinib 0.147 | [2] 0.028 | encorafenib 0.039 | [4] -0.03 | alisertib 0.027 | [3] -0.03 | gefitinib 0.044

Source: the supplement of paper PMC10849652
